From PubChem BioAssay (Tox21) come the findings set out here.

Active and inactive are the calls of the source. Entries that show only a call come without a potency. The call rests on the fitted dose curve.
Potency means the concentration at half of the fitted maximal effect.

Sequence of Thyrotropin-releasing hormone receptor (Homo sapiens) (P34981 whole entry, looked up): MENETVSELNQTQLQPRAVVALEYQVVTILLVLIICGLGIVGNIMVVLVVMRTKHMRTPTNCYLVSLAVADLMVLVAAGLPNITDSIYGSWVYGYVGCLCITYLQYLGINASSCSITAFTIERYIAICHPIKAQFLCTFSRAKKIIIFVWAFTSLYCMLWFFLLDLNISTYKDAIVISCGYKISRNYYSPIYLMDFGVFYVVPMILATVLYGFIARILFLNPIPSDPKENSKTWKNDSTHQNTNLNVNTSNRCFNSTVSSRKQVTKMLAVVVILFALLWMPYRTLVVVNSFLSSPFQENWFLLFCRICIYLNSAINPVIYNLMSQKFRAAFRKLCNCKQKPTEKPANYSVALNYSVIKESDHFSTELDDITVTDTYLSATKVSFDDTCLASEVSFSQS

This assay deals with Thyrotropin-releasing hormone receptor (Homo sapiens) (UniProt P34981). Put plainly: qHTS assay to identify small molecule agonists of the thyrotropin-releasing hormone receptor (TRHR) signaling pathway (AID 1346891). As to conditions: TRHR-HEK293 calcium fluorescence, agonist mode; series mostly up to 57.6 µM. The method, boiled down:
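In 1536-format, 1500 TRHR-Hek293 cells per well grew 18 h, took up calcium dye for 2 h at 37 °C, received compound, and were read kinetically; 15-point titrations, triplicates.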
Regarding `O=C(CBr)c1ccc(O)cc1`, the Potency result is “inactive”.

Consider `Nc1ccc(Sc2ccc(N)cc2)cc1`, for which the Potency result is “inactive”.

Turning to `O=C1NCN(c2ccccc2)C12CCN(CC1COc3ccccc3O1)CC2` (centres undefined), the Potency result is “inactive”.

For the compound `CCCCCCCCCC[N+](C)(C)CCCCCCCCCC`, the Potency result is “inactive”.

As to `Cc1cc(C(C)(C)c2cc(C)c(O)c(C)c2)cc(C)c1O`, the Potency entry was “inactive”.

Regarding `COc1ccc(OC)c(C=O)c1`, the Potency entry was “inactive”.

Turning to `O=[N+]([O-])c1cc(C(F)(F)F)c(Cl)c([N+](=O)[O-])c1Cl`, the Potency result was “inactive”.

On to `CN(C)[C@@H]1C(=O)C(C(N)=O)=C(O)[C@@]2(O)C(=O)C3=C(O)c4c(O)ccc(Cl)c4[C@@](C)(O)[C@H]3C[C@@H]12`, for which the Potency entry was “inactive”.

For `Oc1c(Cl)c(Cl)cc(Cl)c1Cl`, the Potency result was “inactive”.

In the case of `CC(=O)C(Cl)(Cl)Cl`, the Potency result was “inactive”.

Take `Cc1cc(C(F)(C(F)(F)F)C(F)(F)F)ccc1NC(=O)c1cccc(I)c1C(=O)NC(C)(C)CS(C)(=O)=O`: the Potency entry was “inactive”.

In the case of `C[C@H]1CC[C@@H]2[C@@H](C)[C@H]3[C@H](C[C@H]4[C@@H]5CC=C6CC(O[C@@H]7O[C@H](CO)[C@H](O)[C@H](O[C@@H]8O[C@H](CO)[C@@H](O)[C@H](O)[C@H]8O)[C@H]7O[C@H]7O[C@@H](C)[C@H](O)[C@@H](O)[C@H]7O)CC[C@]6(C)[C@H]5CC[C@]34C)N2C1` (some centres undefined), the Potency was 8.99 µM (active).

With `CCOCn1c(-c2ccc(Cl)cc2)c(C#N)c(Br)c1C(F)(F)F`, the Potency entry was “inactive”.

As for `C[C@@H]1CC[C@@]2(OC1)O[C@H]1[C@@H](O)[C@H]3[C@@H]4CC[C@H]5C[C@@H](O[C@@H]6O[C@H](CO)[C@H](O[C@@H]7O[C@H](CO)[C@@H](O)[C@H](O[C@@H]8OC[C@@H](O)[C@H](O)[C@H]8O)[C@H]7O[C@@H]7O[C@H](CO)[C@@H](O)[C@H](O[C@@H]8O[C@H](CO)[C@@H](O)[C@H](O)[C@H]8O)[C@H]7O)[C@H](O)[C@H]6O)[C@H](O)C[C@]5(C)[C@H]4CC[C@]3(C)[C@H]1[C@@H]2C`, the Potency was 0.655 µM (active).
